Screening results from PubChem.
PD-1 reversal: activators reversing PD-1 mediated T-cell inhibition, primary screen, luminescence, primary human CD4 T cells, PD-L1 beads | 29,000 tested, under 10 active | CellTiter-Glo 96 h | activation, % (test concentration not listed); call rule not given here;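 also: 0% = median vehicle wells and 100% = positive control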
MITF inhib: inhibitors of MITF, primary screen, MITF inhibitor project, cell-based, luminescence; TRPM1 promoter luciferase, 24 h; inhibition, % (no concentration beside the values); 0.28% of 37,000 active; AID 2240, 2010; in the data active = inhibition above about 85%; inconclusive = no clear call, values can overlap the other calls; inactive = below about 68%;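 also: human melanocyte line stably carrying TRPM1 promoter luciferase reporter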
Hedgehog inh: Hedgehog pathway signaling inhibitors, primary screen, luminescence, Shh-LIGHT2 cells, Gli-luciferase; Shh-LIGHT2 Gli-luciferase reporter, 30 h; inhibition, % (test concentration not listed); 2.1% of 22,000 active;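 active = mean inhibition across valid replicates above about 65%, limit read from the data; inconclusive = mean under the limit, yet half or more replicates past it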;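 also: pathway switched on by Shh-conditioned medium diluted 1 in 25 in low serum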
NOMO-1 viab: NOMO-1 AML cell viability reduction, primary screen, STK33 inhibitor project, CellTiter-Glo luminescence; 7.5% of 37,000 active; inhibition, % (no concentration beside the values); NOMO-1 AML viability, 72 h; in the data active = inhibition above about 80%; inconclusive = no clear call, values can overlap the other calls
An asterisk follows results filed as active; ? = inconclusive; . = not tested or not shown; ! = not active in a repeat. Most compounds without a hit are left out; they make up all but 7.8% or so of the library.

SMILES	PD-1 reversal	MITF inhib	Hedgehog inh	NOMO-1 viab
COc1ccc(NC(=O)CC(=O)CSc2ccccc2)cc1	-2.1	-27.6	-1.5	112.3*
C[C@@H]1CN([C@H](C)CO)C(=O)Cc2cc(NC(=O)CCCCCC(=O)Nc3ccccc3N)ccc2O[C@@H]1CN(C)CC1CCCCC1	-0.8	4.6	.	133.4*
Cc1ccc(S(=O)(=O)N[C@@H](Cc2ccccc2)C(=O)CCl)cc1	.	83.1	95.4*	120.1*
Fc1ccc(C(c2ccc(F)cc2)N2CCN(C/C=C/c3ccccc3)CC2)cc1	-9.0	-9.0	4.2	115.7*!
Nc1c2ccccc2nc2ccccc12	.	66.3	-11.5	106.8*
COc1cccc(C=C2C(=O)c3ccccc3C2=O)c1OC(C)C	-3.5	9.1	6.0	104.5*
C[C@H]1CN([C@@H](C)CO)C(=O)c2cccc(NS(=O)(=O)c3ccc(Cl)cc3)c2O[C@@H]1CN(C)Cc1ccc(C(=O)Nc2ccccc2N)cc1	-2.6	28.1	.	126.3*
O=C(O)c1oc(C(=O)O)c(OCc2ccccc2)c1OCc1ccccc1	1.5	7.7	-12.5	17.4
CC(C)c1ccc(C2C(C#N)=C(N)C(C#N)(C#N)C3=CCN(C)CC32)cc1 (configuration not stated)	-2.9	13.9	74.1*	105.4*
C[C@@H]1CN([C@H](C)CO)C(=O)c2cccc(NC(=O)Nc3ccc(C(F)(F)F)cc3)c2O[C@@H]1CN(C)C(=O)Nc1ccccc1	-4.0	13.1	16.1	104.8*
O=C(O)c1cc(F)cc(C(F)(F)F)c1	2.7	-14.1	-1.1	11.7
Cc1cc(C)c(CN(C)C)c(O)c1	0.2	-16.7	-0.1	14.8
COc1ccc(S(=O)(=O)Nc2ccc3c(c2)CC(=O)N([C@H](C)CO)C[C@@H](C)[C@H](CN(C)Cc2ccc(Oc4ccccc4)cc2)O3)cc1	-1.0	21.1	13.6	124.1*
Nc1cc(=O)[nH]c(SCC(=O)N2CCN(c3ccccc3)CC2)n1	.	4.8	.	37.3
CC(=O)Nc1ccc(S(=O)(=O)N2CCCCC2C)cc1 (configuration not stated)	1.0	4.6	-2.0	11.1
COc1ccc(C(=O)CC2(O)C(=O)N(Cc3ccc(Cl)c(Cl)c3)c3ccccc32)cc1OC (configuration not stated)	0.8	16.7	.	43.4
CO[C@@H]1CC(OC2CCC3(C)C(CCC45CCC(C6=CC(=O)OC6)C(C)(CCC43)C5=O)C2)O[C@H](C)[C@@H]1O[C@@H]1O[C@H](CO[C@@H]2O[C@H](CO)[C@@H](O)[C@H](O)[C@H]2O)[C@@H](O)[C@H](O)[C@H]1O (some centres not stated)	-10.4	19.6	-34.1	118.9*
CN(C)c1nc(-c2ccc(Cl)cc2)[nH]c(=O)n1	-0.2	-22.5	-9.9	-3.3
CCOC(=O)c1cc2c(NC(C)=O)c(C(=O)OCC)sc2nc1C(F)(F)F	0.6	8.9	4.9	3.4
C[C@@H]1CN([C@@H](C)CO)C(=O)Cc2cc(NC(=O)CCC(F)(F)F)ccc2O[C@@H]1CN(C)Cc1ccc(Cl)c(Cl)c1	-8.2	45.4	3.1	124.2*
C[C@@H]1CN([C@H](C)CO)C(=O)Cc2cc(NS(=O)(=O)c3ccc(Cl)cc3)ccc2O[C@H]1CN(C)Cc1ccc(Cl)c(Cl)c1	-0.6	17.6	27.7	104.6*
Cc1noc(C)c1S(=O)(=O)Nc1ccc2c(c1)CC(=O)N([C@@H](C)CO)C[C@H](C)[C@@H](CN(C)Cc1ccc(-c3ccccc3)cc1)O2	-0.7	7.9	1.3	85.6*
Cc1ccc(C(=O)CC2(O)C(=O)N(CC(N)=O)c3ccccc32)s1 (configuration not stated)	2.5	4.6	.	-1.2
CC(=O)O[C@@H]1C[C@@H](C)[C@](O)(CCc2ccoc2)[C@]23CCC[C@](C)(C(=O)OC2)C13 (some centres not stated)	1.3	2.1	-5.1	5.1
O=C(CSc1ccc(Cl)cc1)Nc1cscc1S(=O)(=O)c1ccc(Cl)cc1	-1.5	25.2	.	23.2
CNC(=O)CCC(=O)Nc1ccc(C(=O)OC)cc1	4.2	-0.1	.	14.6
CSc1ccc(C(Nc2ccccn2)c2cc(Cl)c3cccnc3c2O)cc1 (configuration not stated)	-9.1	59.8	.	112.5*
